Experimental findings from PubChem BioAssay (EPA / NIEHS) are described below.

Structures are written as SMILES. Calls of active or inactive are those of the source. Rule for the calls: active = hit-call score of the fitted dose curve at least 0.9, where 1 is the maximum; inactive = score below 0.9.

Conditions in all cases: mRNA level, 48 h; actives raise or lower the signal
Read-out in assay [1]: JUN Transcription Factor, JUN (gene 3725)
In words: LTEA_HepaRG_JUN: Life Technologies and Expression Analysis (LTEA) Assay for JUN Transcription Factor using HepaRG (AID 2283513). The method in brief: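 HepaRG cells, 48 h post-plating, exposed 48 h in serum-free induction medium to 8-point half-log series (top 100 uM, 0.5% DMSO), duplicate; mRNA by qRT-PCR (TaqMan, Fluidigm), normalized to ACTB/GAPDH/POLR2A; bidirectional fit vs DMSO.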

Read-out in assay [2]: Lipase C (LIPC), LIPC (gene 3990)
In words: LTEA_HepaRG_LIPC: Life Technologies and Expression Analysis (LTEA) Assay for Lipase C (LIPC) using HepaRG (AID 2283514). The procedure, abridged:
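HepaRG cells, 48 h after plating, treated in duplicate for 48 h in serum-free induction medium over 8 half-log concentrations from 100 uM, 0.5% DMSO. LIPC mRNA by TaqMan qRT-PCR normalized to ACTB/GAPDH/POLR2A; bidirectional fit versus DMSO.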

Read-out in assay [3]: Lipoprotein lipase (LPL), LPL (gene 4023)
In words: LTEA_HepaRG_LPL: Life Technologies and Expression Analysis (LTEA) Assay for Lipoprotein lipase (LPL) using HepaRG (AID 2283515). The procedure, abridged: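 Differentiated HepaRG cells, plated 48 h, then exposed 48 h in serum-free induction medium to 8 concentrations (top 100 uM, half-log steps) in 0.5% DMSO, duplicate. LPL mRNA measured by qRT-PCR, normalized to ACTB, GAPDH and POLR2A.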

Read-out in assay [4]: MicroRNA 122 (MIR122), gene 406906
Nature of the assay: LTEA_HepaRG_MIR122: Life Technologies and Expression Analysis (LTEA) Assay for MicroRNA 122 (MIR122) using HepaRG (AID 2283516). Note: the transcript read is the microRNA miR-122. The procedure, abridged: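 Differentiated human HepaRG cells in serum-free induction medium exposed 48 h to 8 half-log concentrations from 100 uM in 0.5% DMSO, duplicate. MIR122 quantified by Fluidigm TaqMan qRT-PCR, normalised to ACTB, GAPDH, POLR2A; fold change fitted bidirectionally versus DMSO.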

Read-out in assay [5]: matrix metalloproteinase-10 (MMP10), MMP10 (gene 4319)
In words: LTEA_HepaRG_MMP10: Life Technologies and Expression Analysis (LTEA) Assay for matrix metalloproteinase-10 (MMP10) using HepaRG (AID 2283517). The method in brief:
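Differentiated HepaRG cells in serum-free induction medium exposed 48 h in duplicate to 8-point half-log series up to 100 uM in 0.5% DMSO. mRNA quantified by qRT-PCR, normalised to ACTB, GAPDH, POLR2A; bidirectional fit versus DMSO.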

Read-out in the next assay: MYC, MYC (gene 4609)
In words: LTEA_HepaRG_MYC: Life Technologies and Expression Analysis (LTEA) Assay for MYC using HepaRG (AID 2283518). The method in brief:
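Differentiated human HepaRG cells, plated 48 h then switched to serum-free induction medium, were exposed in duplicate for 48 h to 8-point half-log series up to 100 uM in 0.5% DMSO. MYC mRNA measured by qRT-PCR, normalized to ACTB/GAPDH/POLR2A.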

Read-out in assay [6]: Paternally Expressed 10 (PEG10), PEG10 (gene 23089)
Nature of the assay: LTEA_HepaRG_PEG10: Life Technologies and Expression Analysis (LTEA) Assay for Paternally Expressed 10 (PEG10) using HepaRG (AID 2283520). The procedure, abridged: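 Differentiated HepaRG cells exposed 48 h in serum-free induction medium to eight half-log concentrations topping at 100 uM, 0.5% DMSO, in duplicate. PEG10 mRNA quantified by TaqMan qRT-PCR, normalized to ACTB, GAPDH and POLR2A; bidirectional fit versus DMSO.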

Read-out in assay [7]: Nuclear factor NF-kappa-B p105 subunit (Homo sapiens) (UniProt P19838)
In words: LTEA_HepaRG_NFKB1: Life Technologies and Expression Analysis (LTEA) Assay for Nuclear Factor Kappa B Subunit 1 (NFKB1) using HepaRG (AID 2283521).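 Note: TaqMan qRT-PCR transcript normalised to ACTB GAPDH and POLR2A housekeeping genes.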 The procedure, abridged:
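HepaRG, 48 h exposure; 8-pt half-log series from 100 uM in 0.5% DMSO; duplicates. Readout: NFKB1 mRNA by qRT-PCR (Fluidigm arrays), housekeeping-normalized. Gain/loss fit vs DMSO baseline.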

Read-out in assay [8]: Protein phosphatase 2A (PPP2R4), PTPA (gene 5524)
In words: LTEA_HepaRG_PPP2R4: Life Technologies and Expression Analysis (LTEA) Assay for Protein phosphatase 2A (PPP2R4) using HepaRG (AID 2283522). The procedure, abridged: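 Differentiated human HepaRG cells in serum-free induction medium were exposed 48 h to 8 concentrations (top 100 µM, half-log steps, duplicate) in 0.5% DMSO. PPP2R4 mRNA was measured by TaqMan qRT-PCR, normalised to ACTB, GAPDH and POLR2A, and fitted bidirectionally versus DMSO.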

Read-out in assay [9]: Phosphatase and tensin (PTEN), PTEN (gene 5728)
In words: LTEA_HepaRG_PTEN: Life Technologies and Expression Analysis (LTEA) Assay for Phosphatase and tensin (PTEN) using HepaRG (AID 2283523). The method in brief:
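HepaRG cells, 48 h after plating, exposed in duplicate for 48 h in serum-free induction medium to 8 half-log concentrations up to 100 uM (0.5% DMSO). PTEN mRNA by qRT-PCR, normalized to ACTB, GAPDH, POLR2A; bidirectional fit versus DMSO.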

Read-out in assay [10]: solute carrier (SLC22A1), SLC22A1 (gene 6580)
In words: LTEA_HepaRG_SLC22A1: Life Technologies and Expression Analysis (LTEA) Assay for solute carrier (SLC22A1) using HepaRG (AID 2283524). The procedure, abridged: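 Differentiated human HepaRG cells in serum-free induction medium, exposed 48 h in duplicate to 8-point half-log series from 100 µM top in 0.5% DMSO. SLC22A1 mRNA by TaqMan qRT-PCR normalized to ACTB, GAPDH, POLR2A; bidirectional fit versus DMSO.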

Read-out in assay [11]: Pyruvate Dehydrogenase Kinase 4 (PDK4), PDK4 (gene 5166)
In words: LTEA_HepaRG_PDK4: Life Technologies and Expression Analysis (LTEA) Assay for Pyruvate Dehydrogenase Kinase 4 (PDK4) using HepaRG (AID 2283525). The method in brief:
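HepaRG cells plated 48 h, then switched to serum-free induction medium and exposed in duplicate for 48 h to 8 half-log concentrations from 100 uM in 0.5% DMSO. PDK4 mRNA measured by qRT-PCR, normalized to ACTB, GAPDH and POLR2A; bidirectional fit versus DMSO.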

Read-out in assay [12]: NAD(P)H dehydrogenase [quinone] 1 (NQO1), NQO1 (gene 1728)
Nature of the assay: LTEA_HepaRG_NQO1: Life Technologies and Expression Analysis (LTEA) Assay for NAD(P)H dehydrogenase [quinone] 1 (NQO1) using HepaRG (AID 2283526). The procedure, abridged:
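Differentiated human HepaRG cells in serum-free induction medium, dosed in duplicate for 48 h at 8 half-log concentrations up to 100 uM in 0.5% DMSO. NQO1 mRNA by qRT-PCR normalized to ACTB, GAPDH, POLR2A; bidirectional fit versus DMSO baseline.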

Read-out in assay [13]: Nuclear factor erythroid 2-related factor 2 (Homo sapiens) (UniProt Q16236)
In words: LTEA_HepaRG_NFE2L2: Life Technologies and Expression Analysis (LTEA) Assay for Nuclear factor erythroid 2-related factor 2 (NFE2L2) Transcription Factor using HepaRG (AID 2283527).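 Note: TaqMan qRT-PCR transcript level normalised to ACTB GAPDH and POLR2A housekeeping genes.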 The procedure, abridged:
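Differentiated human HepaRG cells, serum-free induction medium, exposed 48 h in duplicate to eight half-log concentrations up to 100 uM in 0.5% DMSO. NFE2L2 mRNA by Fluidigm TaqMan qRT-PCR, normalised to ACTB, GAPDH, POLR2A; bidirectional change versus DMSO.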

Read-out in assay [14]: succinate dehydrogenase complex iron sulfur subunit B (SDHB), SDHB (gene 6390)
Nature of the assay: LTEA_HepaRG_SDHB: Life Technologies and Expression Analysis (LTEA) Assay for succinate dehydrogenase complex iron sulfur subunit B (SDHB) using HepaRG (AID 2283528). The method in brief:
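Readout is SDHB transcript level by qRT-PCR, normalised to three housekeeping genes and fitted bidirectionally against 0.5% DMSO vehicle. Human HepaRG cells were treated for 48 h at up to 100 uM.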

Read-out in assay [15]: Signal transducer and activator of transcription 3 (Homo sapiens) (UniProt P40763)
Nature of the assay: LTEA_HepaRG_STAT3: Life Technologies and Expression Analysis (LTEA) Assay for Signal transducer and activator of transcription (STAT3) using HepaRG (AID 2283529). The procedure, abridged: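 Differentiated HepaRG cells, serum-free induction medium, dosed 48 h in duplicate, 8 half-log concentrations from 100 uM in 0.5% DMSO. STAT3 mRNA by qRT-PCR, normalised to ACTB, GAPDH, POLR2A; bidirectional fit versus DMSO.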

Read-out in assay [16]: solute carrier (SLCO1B1), SLCO1B1 (gene 10599)
Nature of the assay: LTEA_HepaRG_SLCO1B1: Life Technologies and Expression Analysis (LTEA) Assay for solute carrier (SLCO1B1) using HepaRG (AID 2283530). The procedure, abridged: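 Differentiated human HepaRG cells, plated 48 h, switched to serum-free induction medium and exposed in duplicate for 48 h to 8 half-log concentrations (top 100 uM) in 0.5% DMSO. SLCO1B1 mRNA by TaqMan qRT-PCR, normalized to ACTB/GAPDH/POLR2A.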

Read-out in assay [17]: Transforming Growth Factor (TGFA), TGFA (gene 7039)
In words: LTEA_HepaRG_TGFA: Life Technologies and Expression Analysis (LTEA) Assay for Transforming Growth Factor (TGFA) using HepaRG (AID 2283532). The procedure, abridged: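 Differentiated HepaRG cells exposed 48 hours in serum-free induction medium, 0.5% DMSO vehicle, 8-point half-log series from 100 uM, in duplicate. TGFA mRNA by TaqMan qRT-PCR, normalised to ACTB, GAPDH, POLR2A; bidirectional fit versus DMSO.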

Read-out in assay [18]: sulfotransferase 2A1 (SULT2A1), SULT2A1 (gene 6822)
In words: LTEA_HepaRG_SULT2A1: Life Technologies and Expression Analysis (LTEA) Assay for sulfotransferase 2A1 (SULT2A1) using HepaRG (AID 2283531). The method in brief:
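Differentiated human HepaRG cells in serum-free induction medium were exposed for 48 h to eight half-log concentrations (top 100 uM, 0.5% DMSO). SULT2A1 mRNA was measured by qRT-PCR, normalized to ACTB, GAPDH and POLR2A, and fitted bidirectionally against DMSO.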

Signal transducer and activator of transcription 3 (Homo sapiens), sequence (P40763 whole entry, looked up): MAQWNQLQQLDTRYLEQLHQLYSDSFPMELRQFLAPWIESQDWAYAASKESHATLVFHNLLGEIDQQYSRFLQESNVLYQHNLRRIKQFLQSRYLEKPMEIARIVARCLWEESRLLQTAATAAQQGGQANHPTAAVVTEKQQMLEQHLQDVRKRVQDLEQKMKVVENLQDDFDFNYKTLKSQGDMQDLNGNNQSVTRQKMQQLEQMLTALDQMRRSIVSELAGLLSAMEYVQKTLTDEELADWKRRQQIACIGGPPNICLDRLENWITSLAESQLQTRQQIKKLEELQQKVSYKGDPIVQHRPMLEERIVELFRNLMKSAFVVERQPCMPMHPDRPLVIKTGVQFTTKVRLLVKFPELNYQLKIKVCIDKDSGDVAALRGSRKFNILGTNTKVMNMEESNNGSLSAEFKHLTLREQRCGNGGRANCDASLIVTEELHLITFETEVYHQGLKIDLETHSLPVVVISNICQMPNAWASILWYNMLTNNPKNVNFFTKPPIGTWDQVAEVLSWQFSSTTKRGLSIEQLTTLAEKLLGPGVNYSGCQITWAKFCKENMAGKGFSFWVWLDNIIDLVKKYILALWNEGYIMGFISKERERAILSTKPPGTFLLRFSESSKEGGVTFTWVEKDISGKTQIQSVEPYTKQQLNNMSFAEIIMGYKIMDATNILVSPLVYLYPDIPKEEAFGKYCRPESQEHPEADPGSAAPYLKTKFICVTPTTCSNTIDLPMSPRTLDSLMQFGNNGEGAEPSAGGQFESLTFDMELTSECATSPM
Nuclear factor erythroid 2-related factor 2 (Homo sapiens), sequence (Q16236 whole entry, looked up): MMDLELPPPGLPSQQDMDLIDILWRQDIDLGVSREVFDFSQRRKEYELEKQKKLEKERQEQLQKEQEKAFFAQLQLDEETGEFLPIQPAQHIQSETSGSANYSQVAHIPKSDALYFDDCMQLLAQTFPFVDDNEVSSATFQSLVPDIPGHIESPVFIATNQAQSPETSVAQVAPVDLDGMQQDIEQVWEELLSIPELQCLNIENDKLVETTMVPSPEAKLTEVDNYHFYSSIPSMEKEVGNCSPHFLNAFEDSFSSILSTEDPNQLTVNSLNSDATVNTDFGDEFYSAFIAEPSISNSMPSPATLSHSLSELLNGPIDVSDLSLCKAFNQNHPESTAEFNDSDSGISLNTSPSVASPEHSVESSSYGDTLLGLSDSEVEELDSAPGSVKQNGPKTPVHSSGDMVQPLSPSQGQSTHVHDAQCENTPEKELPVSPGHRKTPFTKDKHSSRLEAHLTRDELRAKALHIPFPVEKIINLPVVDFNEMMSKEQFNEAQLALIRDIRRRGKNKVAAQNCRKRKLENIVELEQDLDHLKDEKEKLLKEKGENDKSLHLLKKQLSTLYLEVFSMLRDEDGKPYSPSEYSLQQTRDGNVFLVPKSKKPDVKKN
Nuclear factor NF-kappa-B p105 subunit (Homo sapiens), sequence (P19838 whole entry, looked up): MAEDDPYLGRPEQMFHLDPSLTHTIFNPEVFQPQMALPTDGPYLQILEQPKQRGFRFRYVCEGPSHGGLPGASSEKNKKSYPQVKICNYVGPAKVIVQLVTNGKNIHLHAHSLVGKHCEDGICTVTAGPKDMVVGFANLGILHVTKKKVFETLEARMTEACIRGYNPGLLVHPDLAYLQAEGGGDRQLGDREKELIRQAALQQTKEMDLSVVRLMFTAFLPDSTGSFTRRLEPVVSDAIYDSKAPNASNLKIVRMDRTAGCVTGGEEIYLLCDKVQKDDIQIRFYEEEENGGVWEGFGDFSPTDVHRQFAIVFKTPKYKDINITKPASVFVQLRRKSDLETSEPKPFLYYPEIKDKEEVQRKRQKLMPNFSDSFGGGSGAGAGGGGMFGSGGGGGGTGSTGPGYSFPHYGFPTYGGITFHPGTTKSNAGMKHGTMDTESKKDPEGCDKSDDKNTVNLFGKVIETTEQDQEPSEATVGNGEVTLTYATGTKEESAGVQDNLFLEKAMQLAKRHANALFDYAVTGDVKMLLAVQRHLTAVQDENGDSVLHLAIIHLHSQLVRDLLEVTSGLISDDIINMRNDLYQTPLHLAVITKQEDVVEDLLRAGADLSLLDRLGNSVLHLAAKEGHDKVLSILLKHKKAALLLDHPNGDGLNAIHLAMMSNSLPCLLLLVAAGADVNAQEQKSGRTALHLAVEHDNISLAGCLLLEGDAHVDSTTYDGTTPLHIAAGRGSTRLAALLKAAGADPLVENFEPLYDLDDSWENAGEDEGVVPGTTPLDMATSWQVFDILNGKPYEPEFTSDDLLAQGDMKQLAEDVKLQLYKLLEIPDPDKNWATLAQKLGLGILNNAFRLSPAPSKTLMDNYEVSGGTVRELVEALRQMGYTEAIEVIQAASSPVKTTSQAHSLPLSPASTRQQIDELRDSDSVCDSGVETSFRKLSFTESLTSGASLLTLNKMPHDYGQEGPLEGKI

For the molecule `CC(C)c1cccc(C(C)C)c1N1C(=O)c2ccc(O)cc2C1=O`, the call in assay [1], in [7], in assay [8], in assay [9], in [11] and in [12] was inactive. Also, the molecule was classed as inactive in assay [13], in assay [15], in assay [16] and in [17]. The half-maximal activity concentration (AC50) in assay [2] was 82.8 µM (active); in assay [3], 83.4 µM (active); in assay [4], 93.6 µM (active); in assay [5], 89.9 µM (active); with MYC, MYC (gene 4609), 50 µM (active); in assay [6], 76.8 µM (active). Also, the AC50 in assay [10] was 91.4 µM (active); in [14], 50 µM (active).

With `CCOC(=O)c1ccc(C2CCC(NC[C@H](O)COc3ccc(O)c(NS(C)(=O)=O)c3)CC2)cc1` (stereo not given in full), the outcome in assay [1] is “inactive”; in assay [2] it was “inactive”; in assay [3], “inactive”; in assay [4], “inactive”; in assay [5] it was “inactive”; with MYC, MYC (gene 4609) it was “inactive”. Besides, the molecule was classed as inactive in assay [6], in [8], in [9], in assay [10], in [11] and in assay [12]. Besides, the molecule was called inactive in assay [13], in [14], in assay [15], in assay [16], in assay [18] and in [17].

In the case of `COCCOc1cc2cc(C(=O)NC3CCN(C(C)C)CC3)n(CC(=O)Nc3ccc(Cl)cn3)c2cn1`, the outcome is “inactive” in assay [1]; “inactive” in assay [5]; “inactive” with MYC, MYC (gene 4609); “inactive” in assay [7]; “inactive” in assay [8]; “inactive” in assay [12]. In addition, the molecule was classed as inactive in assay [13], in assay [14], in assay [15] and in assay [17]. The AC50 in assay [2] is 45 µM (active); in assay [3] it was 8.93 µM (active); in assay [4] it was 45 µM (active); in [6] it was 45 µM (active); in assay [9] it was 45 µM (active); in assay [10], 62.1 µM (active). The AC50 in assay [11] is 37.4 µM (active); in [16], 56.5 µM (active).

As for `CC(C)CC(C)(O)C#CC(C)(O)CC(C)C` (stereo not given), the outcome in [1] is “inactive”; in [2], “inactive”; in assay [3], “inactive”; in [4], “inactive”; in assay [5], “inactive”; with MYC, MYC (gene 4609) it was “inactive”. Further, the outcome in assay [6], in assay [7], in assay [8], in [9], in assay [10] and in assay [11] was inactive. The molecule was classed as inactive in assay [12], in assay [13], in assay [14], in assay [15], in [16] and in [17].

For the molecule `CCCCC(CC)COC(=O)c1ccc(C(=O)OCC(CC)CCCC)cc1` (stereo not given), the outcome is “inactive” in assay [1]; “inactive” in assay [2]; “inactive” in assay [3]; “inactive” in assay [4]; “inactive” in assay [5]; “inactive” with MYC, MYC (gene 4609). Besides, the call in assay [6], in assay [8], in assay [9], in assay [10], in assay [11] and in [12] was inactive. Further, the outcome in assay [13], in [14], in [15], in assay [16], in assay [18] and in assay [17] was inactive.

Broadly, the AC50 is the midpoint of the concentration-response curve, whichever way the signal moves.
